Assay results taken from PubChem BioAssay (Tox21).
“And” between values parts separate entries of the source, which are not always exact repeats. Identical values can stand only once. Records with an inconclusive call do not appear. The source made the active and inactive calls. Calls follow the shape of the dose curve; as a rule, active = well fitted curve in the direction sought with a large enough effect in the repeat runs; inconclusive = weak or mixed curves; inactive = no such curve, though single readings can be large; an effect the other way counts as inactive or inconclusive.

Assays:
[1] = qHTS RealTime-Glo MT Cell Viability Assay in HepG2 cells - 8 hour (AID 1224873); also: nearly all actives have a fitted effect of over 55% in size; also: potency is read from the fitted curve at half-maximal effect
Method in brief: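 Real-time viability: cells seeded at 600 per well together with NanoLuc and cell-permeant prosubstrate, compounds added after 5 h incubation. Luminescence tracked at 0, 8, 16, 24, 32 and 40 h of exposure.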

[2] = qHTS RealTime-Glo MT Cell Viability Assay in HEK293 cells - 40 hour (AID 1224874); settings: RealTime-Glo luminescence; max response: hits give low values; also: nearly all actives have a fitted effect of over 50% in size; also: potency is read from the fitted curve at half-maximal effect
Method in brief: (§1)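 HEK293 cells mixed with RealTime-Glo reagents (NanoLuc plus cell-permeant prosubstrate) at 600 cells/well, preincubated 5 h at 37 C/5% CO2, then given 23 nL compound in DMSO. Nonlytic luminescence from viable cells was read at 0, 8, 16, 24, 32 and 40 h.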

[3] = A CellTox Green Cytotoxicity Assay to monitor cytotoxicity in HEK293 cells - 24 hour (AID 1224875); also: nearly all actives have a fitted effect of over 45% in size; also: potency is read from the fitted curve at half-maximal effect; as to activity change: series mostly up to about 77 µM
Method in brief: (§2)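 HEK293 cells premixed with CellTox Green dye were seeded at 600 cells/well and left 5 h at 37 C/5% CO2 before pin transfer of 23 nL compound in DMSO. Fluorescence from dye bound to dead-cell DNA was read during 40 h treatment.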

[4] = A CellTox Green Cytotoxicity Assay to monitor cytotoxicity in HepG2 cells - 16 hour (AID 1224876); also: nearly all actives have a fitted effect of over 45% in size; also: potency is read from the fitted curve at half-maximal effect
Method in brief: (§3)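 HepG2 cells were seeded together with the CellTox Green dye at 600 cells/well, left 5 h at 37 C/5% CO2, then given compounds in DMSO. Fluorescence from dye bound to dead-cell DNA was read repeatedly over 40 h of treatment at 37 C.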

[5] = qHTS RealTime-Glo MT Cell Viability Assay in HepG2 cells - 32 hour (AID 1224877); also: nearly all actives have a fitted effect of over 55% in size; also: potency is read from the fitted curve at half-maximal effect
Method in brief: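 Tox21 10K library screened in qHTS format on HepG2 cells carrying RealTime-Glo reagents. Compounds were added after a 5 h preincubation, and the luminescent signal from continuous culture was measured repeatedly during 40 h treatment.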

[6] = A CellTox Green Cytotoxicity Assay to monitor cytotoxicity in HepG2 cells - 24 hour (AID 1224878); also: nearly all actives have a fitted effect of over 45% in size; also: potency is read from the fitted curve at half-maximal effect
Method in brief: as §3

[7] = A CellTox Green Cytotoxicity Assay to monitor cytotoxicity in HepG2 cells - 40 hour (AID 1224879); also: nearly all actives have a fitted effect of over 40% in size; also: potency is read from the fitted curve at half-maximal effect
Method in brief: as §3

[8] = qHTS RealTime-Glo MT Cell Viability Assay in HEK293 cells - 0 hour (AID 1224880); also: top concentration of the series differs between compounds; nearly all actives have a fitted effect of over 45% in size
Method in brief: as §1

[9] = A CellTox Green Cytotoxicity Assay to monitor cytotoxicity in HEK293 cells - 32 hour (AID 1224881); also: nearly all actives have a fitted effect of over 40% in size; also: potency is read from the fitted curve at half-maximal effect
Method in brief: as §2

[10] = A CellTox Green Cytotoxicity Assay to monitor cytotoxicity in HepG2 cells - 0 hour (AID 1224882); also: nearly all actives have a fitted effect of over 35% in size; also: potency is read from the fitted curve at half-maximal effect
Method in brief: as §3
% is scaled to controls: 0 for no effect and ±100 for the full control effect.

C[Si](C)O[Si](C)C
inactive: Potency [1] | max response [2] -8.35% | Potency [3] | Potency [4] | Potency [5] | Potency [6] | Potency [7] | Potency [8] | Potency [9] | Potency [10]

CCNc1nc(NC(C)CC)nc(OC)n1 (stereo not given)
inactive: Potency [1] | max response [2] -18.1% | Potency [3] | Potency [4] | Potency [5] | Potency [6] | Potency [7] | Potency [8] | Potency [9] | Potency [10]

CCC(C)C(=O)OC (stereo not given)
inactive: Potency [1] | max response [2] 4.5% | Potency [3] | Potency [4] | Potency [5] | Potency [6] | Potency [7] | Potency [8] | Potency [9] | Potency [10]

Brc1ccccn1
inactive: Potency [1] | max response [2] -0.513% | Potency [3] | Potency [4] | Potency [5] | Potency [6] | Potency [7] | Potency [8] | Potency [9] | Potency [10]

O=C=NCc1cccc(CN=C=O)c1
inactive: viability change, negative = cytotoxic [1] 3.05% [at 15.8 µM] | max response [2] 3.93% | activity change [3] -11.7% [at 15.8 µM, hits give high values] | cytotoxicity increase [4] 2.28% [at 15.8 µM] | activity change, negative = cytotoxic [5] 0.5% [at 15.8 µM] | cytotoxicity [6] 0.14% [at 15.8 µM] | cytotoxicity increase [7] -0.536% [at 15.8 µM] | activity change, negative = cytotoxicity [8] 5.7% [at 15.8 µM] | cytotoxicity increase [9] -11.9% [at 15.8 µM] | cytotoxicity [10] 0.25% [at 15.8 µM]

CCCCCCS
inactive: Potency [1] | max response [2] 6.5% | Potency [3] | Potency [4] | Potency [5] | Potency [6] | Potency [7] | Potency [8] | Potency [9] | Potency [10]

c1cc2c3c(c1)ccc1cccc(c13)C2
inactive: Potency [1] | max response [2] -20.7% | Potency [4] | Potency [5] | Potency [6] | Potency [7] | Potency [8] | Potency [10]
active: Potency [3] 56.1 µM | Potency [9] 50 µM

CN1[C@@H]2CC[C@H]1CC(OC(=O)C(CO)c1ccccc1)C2 (stereo not given in full)
inactive: Potency [1] | max response [2] -0.934% and 16.5% | Potency [3] | Potency [4] | Potency [5] | Potency [6] | Potency [7] | Potency [8] | Potency [9] | Potency [10]

CC(C)c1ccccc1N
inactive: Potency [1] | max response [2] 0.54% | Potency [3] | Potency [4] | Potency [5] | Potency [6] | Potency [7] | Potency [8] | Potency [9] | Potency [10]

CCCCCCCCCCc1ccccc1
inactive: Potency [1] | max response [2] -5.33% | Potency [3] | Potency [4] | Potency [5] | Potency [6] | Potency [7] | Potency [8] | Potency [9] | Potency [10]

O=C(O)CCn1c2c(c3ccccc31)C[C@H](NS(=O)(=O)c1ccc(F)cc1)CC2
inactive: Potency [1] | max response [2] 8.69% | Potency [3] | Potency [4] | Potency [5] | Potency [6] | Potency [7] | Potency [8] | Potency [9] | Potency [10]

CCc1c(C(=O)O)c(=O)cnn1-c1ccc(Cl)cc1
inactive: Potency [1] | max response [2] 18.5% | Potency [3] | Potency [4] | Potency [5] | Potency [6] | Potency [7] | Potency [8] | Potency [9] | Potency [10]

ClC/C=C\CCl
inactive: Potency [1] | max response [2] -46.5% | Potency [3] | Potency [4] | Potency [5] | Potency [6] | Potency [7] | Potency [8] | Potency [9] | Potency [10]

COC(=O)[C@]1(C)CCC[C@@]2(C)[C@H]1CC=C1C=C(C(C)C)CC[C@@H]12
inactive: Potency [1] | max response [2] -2.95% | Potency [5] | Potency [8]
active: Potency [3] 38.9 µM | Potency [4] 24.5 µM | Potency [6] 24.5 µM | Potency [7] 24.5 µM | Potency [9] 38.9 µM | Potency [10] 24.5 µM

O=C1C=CC(=O)N1c1ccccc1
inactive: Potency [8] | Potency [10]
active: Potency [1] 19.5 µM | Potency [2] 11 µM | Potency [3] 12.3 µM | Potency [4] 19.5 µM | Potency [5] 12.3 µM | Potency [6] 13.8 µM | Potency [7] 12.3 µM | Potency [9] 11 µM

CCN=C1C=CC(=C(c2ccc(N(CC)CC)cc2)c2ccc(N(CC)CC)cc2)c2ccccc21
active: Potency [1] 19.4 µM | Potency [2] 5.46 µM | Potency [3] 19.4 µM | Potency [4] 19.4 µM | Potency [5] 19.4 µM | Potency [6] 17.3 µM | Potency [7] 19.4 µM | Potency [9] 13.7 µM
inactive: Potency [10]

CC1=CP(=O)(c2ccccc2)CC1 (stereo not given)
inactive: Potency [1] | max response [2] 9.74% | Potency [3] | Potency [4] | Potency [5] | Potency [6] | Potency [8] | Potency [9] | Potency [10]

NCCCCCCNCCCCCCN
inactive: Potency [1] | max response [2] -6.12% | Potency [3] | Potency [4] | Potency [5] | Potency [7] | Potency [8] | Potency [9] | Potency [10]

CCCCCCCCCCCCCOP(=O)(O)O
inactive: Potency [1] | max response [2] -0.341% | Potency [3] | Potency [4] | Potency [5] | Potency [7] | Potency [8] | Potency [9] | Potency [10]

C=C(C)CCCC
inactive: Potency [1] | max response [2] 3.81% | Potency [3] | Potency [4] | Potency [5] | Potency [6] | Potency [8] | Potency [9] | Potency [10]
